Values joined by “and” are separate entries in the source; they are usually repeats but may differ in a detail not shown here. Identical values can stand only once. Results filed as inconclusive are left out. Some structures have more than one record in an assay (separate samples or runs), and their calls can disagree. Active and inactive are the calls of the source. Unless noted, calls follow the shape of the dose curve; as a rule, active = well fitted curve in the direction sought with a large enough effect in the repeat runs; inconclusive = weak or mixed curves; inactive = no such curve, though single readings can be large; an effect the other way counts as inactive or inconclusive.
What was measured:
[1] = target: Thyrotropin-releasing hormone receptor (Homo sapiens) (UniProt P34981); test: qHTS assay to identify small molecule agonists of the thyrotropin-releasing hormone receptor (TRHR) signaling pathway (AID 1346891; calls by dose curve; also: potency is read from the fitted curve at half-maximal effect;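 as to activation: HEK293 cells expressing TRHR with calcium dye readout; series mostly up to about 58 µM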)
Method in brief: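 Overnight-plated (18 h, 37 °C, 5% CO2) TRHR-Hek293 cells; 2 h calcium dye at 37 °C; compound in DMSO; 3-min kinetic fluorescence read.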

[2] = Human pregnane X receptor (PXR) small molecule agonists, qHTS cell viability counter screen (AID 1346977); also: nearly all actives have a fitted effect of over 50% in size; also: potency is read from the fitted curve at half-maximal effect
Method in brief: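 After a 5hr pre-incubation, PXR-Luc HepG2 cells received compounds plus positive control in DMSO and were kept 24hr at 37C. Cell viability was quantified by fluorescence from CellTiter-Fluor added for the final hour.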

[3] = Caspase-3/7 induction in HepG2 cells by small molecules, qHTS assay (AID 1346978); also: nearly all actives have a fitted effect of over 15% in size; also: potency is read from the fitted curve at half-maximal effect
Method in brief: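 Wild-type HepG2 cells, 2,000/well, settled 5 hr at 37 C and 5% CO2, then compound-treated for 17 hr; caspase-3/7 activity read by luminescent Caspase-Glo 3/7 after 30 min at room temperature.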

[4] = Caspase-3/7 induction in CHO-K1 cells by small molecules, qHTS cell viability counter screen (AID 1346979); also: nearly all actives have a fitted effect of over 35% in size; also: potency is read from the fitted curve at half-maximal effect
Method in brief: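 Multiplexed with Caspase-Glo 3/7 in CHO-K1 cells, this counter screen added CellTiter-Fluor after 16hr of compound exposure and recorded fluorescence 1hr later.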

[5] = Caspase-3/7 induction in CHO-K1 cells by small molecules, qHTS assay (AID 1346980); also: nearly all actives have a fitted effect of over 15% in size; also: potency is read from the fitted curve at half-maximal effect
Method in brief: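 Wild-type CHO-K1 cells exposed to compounds for 17hr at 37 C, 5% CO2. Caspase-3/7 activity then measured by Caspase-Glo 3/7 luminescence after 30min at room temperature.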

[6] = Caspase-3/7 induction in HepG2 cells by small molecules, qHTS cell viability counter screen (AID 1346981); also: nearly all actives have a fitted effect of over 30% in size; also: potency is read from the fitted curve at half-maximal effect
Method in brief: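 CellTiter-Fluor fluorescence measured viability in the same wells used for Caspase-Glo 3/7. HepG2 (wild type) at 2,000 cells/well were pre-incubated 5 hr, dosed, and given reagent at 16 hr, with 1 hr further at 37C.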

[7] = target: Nuclear receptor subfamily 1 group I member 2 (Homo sapiens) (UniProt O75469); test: Human pregnane X receptor (PXR) small molecule agonists, qHTS assay (AID 1346982); also: nearly all actives have a fitted effect of over 35% in size; also: potency is read from the fitted curve at half-maximal effect
Method in brief: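 Agonist mode: luminescence from ONE-Glo after 24 h compound exposure at 37C in HepG2 cells carrying hPXR-responsive CYP3A4 luciferase, plated in charcoal-stripped serum medium 5 h beforehand.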

[8] = target: Nuclear receptor subfamily 1 group I member 2 (Rattus norvegicus) (UniProt Q9R1A7); test: Rat pregnane X receptor (rPXR) activation by small molecules, qHTS assay (AID 1346983); settings: rPXR luciferase reporter cells, One-Glo luminescence, 24 h; stronger effect = higher value; also: nearly all actives have a fitted effect of over 20% in size
Method in brief: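 Cell-based rPXR activation assay: rPXR cells, 2,000 per well, rested 5hr at 37 C, then exposed to compounds in DMSO for 24 hr at 37 C. Luciferase activity read by One-Glo luminescence after 30 min at room temperature.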

[9] = target: Nuclear receptor subfamily 1 group I member 2 (Homo sapiens) (UniProt O75469); test: CYP3A4 induction through human pregnane X receptor (PXR) by small molecules, qHTS assay (AID 1346984); also: nearly all actives have a fitted effect of over 40% in size
Method in brief: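 Read-out is luminescence after One-Glo addition, following a 3 hr, 37C incubation with Luciferin-IPA CYP3A4 substrate (3uM final). Before that, compounds were on DPX-2 cells (HepG2 co-transfected with PXR element plus CYP3A4-promoter luciferase) for 24 hr at 37C.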

[10] = target: Nuclear receptor subfamily 1 group I member 2 (Homo sapiens) (UniProt O75469); test: Human pregnane X receptor (PXR) activation by small molecules, qHTS assay (AID 1346985); also: nearly all actives have a fitted effect of over 40% in size
Method in brief: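 DPX-2 cells (HepG2 co-transfected with a PXR response element and a CYP3A4-promoter luciferase construct) were seeded at 2,000 per well, rested 5 hr at 37C, then exposed to DMSO-dissolved compounds for 24 hr. Activation was read as luciferase luminescence.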
% is scaled to controls: 0 for no effect and ±100 for the full control effect.

Sequence of Thyrotropin-releasing hormone receptor (Homo sapiens) (P34981 whole entry, looked up): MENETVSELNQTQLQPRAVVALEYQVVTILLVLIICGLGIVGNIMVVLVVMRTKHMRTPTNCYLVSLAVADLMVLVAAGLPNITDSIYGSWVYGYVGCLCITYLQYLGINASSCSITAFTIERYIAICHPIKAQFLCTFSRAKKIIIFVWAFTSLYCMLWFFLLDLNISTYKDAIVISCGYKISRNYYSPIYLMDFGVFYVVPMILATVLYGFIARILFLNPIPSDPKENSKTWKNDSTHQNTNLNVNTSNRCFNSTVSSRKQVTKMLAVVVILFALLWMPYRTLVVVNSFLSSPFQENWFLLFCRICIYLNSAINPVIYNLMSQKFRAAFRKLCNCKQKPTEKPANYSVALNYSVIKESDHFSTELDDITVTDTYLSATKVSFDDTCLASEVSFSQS
Sequence of Nuclear receptor subfamily 1 group I member 2 (Homo sapiens) (O75469 whole entry, looked up): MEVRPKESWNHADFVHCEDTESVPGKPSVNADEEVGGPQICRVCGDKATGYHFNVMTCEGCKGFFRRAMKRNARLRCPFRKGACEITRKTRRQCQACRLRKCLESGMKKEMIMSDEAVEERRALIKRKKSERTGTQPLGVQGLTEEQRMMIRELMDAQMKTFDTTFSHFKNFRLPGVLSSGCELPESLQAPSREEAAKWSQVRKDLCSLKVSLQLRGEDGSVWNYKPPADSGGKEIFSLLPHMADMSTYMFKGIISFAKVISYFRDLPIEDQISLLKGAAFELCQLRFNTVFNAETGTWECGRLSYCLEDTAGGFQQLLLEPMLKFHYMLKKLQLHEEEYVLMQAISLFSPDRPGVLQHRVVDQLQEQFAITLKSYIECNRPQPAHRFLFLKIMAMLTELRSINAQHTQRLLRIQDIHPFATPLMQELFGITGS
Sequence of Nuclear receptor subfamily 1 group I member 2 (Rattus norvegicus) (Q9R1A7 whole entry, looked up): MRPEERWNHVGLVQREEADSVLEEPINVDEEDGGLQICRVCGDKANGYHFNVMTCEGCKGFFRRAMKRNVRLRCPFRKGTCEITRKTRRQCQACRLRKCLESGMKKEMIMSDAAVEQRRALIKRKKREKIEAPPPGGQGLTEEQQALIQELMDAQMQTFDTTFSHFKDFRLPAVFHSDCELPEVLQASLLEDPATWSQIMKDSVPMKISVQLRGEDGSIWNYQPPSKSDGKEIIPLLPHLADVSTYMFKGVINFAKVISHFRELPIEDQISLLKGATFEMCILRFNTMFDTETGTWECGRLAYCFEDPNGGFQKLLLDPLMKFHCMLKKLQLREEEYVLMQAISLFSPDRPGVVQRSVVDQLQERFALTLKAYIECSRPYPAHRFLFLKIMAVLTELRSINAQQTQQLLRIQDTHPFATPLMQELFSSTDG

O=C(O)C(F)(F)C(F)(F)C(F)(F)C(F)(F)C(F)(F)C(F)(F)C(F)(F)F
inactive: Potency [1] | Potency [2] | Potency [3] | Potency [4] | Potency [5] | Potency [6] | Potency [7]

CCOCN(C(=O)CCl)c1c(C)cccc1CC
active: Potency [4] 57.7 µM | Potency [7] 2.58 µM
inactive: Potency [1] | Potency [3] | Potency [5]

CN(C)c1ccc(C(=O)c2ccc(N(C)C)cc2)cc1
active: Potency [2] 54.5 µM | Potency [4] 24.3 µM | Potency [6] 48.6 µM | Potency [7] 48.1 µM and 17.2 µM
inactive: Potency [1] | Potency [5]

CC1(C)C(C=C(Cl)Cl)C1C(=O)OC(C#N)c1cccc(Oc2ccccc2)c1 (centres undefined)
active: Potency [7] 2.73 µM
inactive: Potency [1] | Potency [2] | Potency [3] | Potency [5] | Potency [6]

NNC(=S)NN
inactive: Potency [1] | Potency [2] | Potency [3] | Potency [7]
56 µM (active) and inactive: Potency [5]

C=CCc1ccc2c(c1)OCO2
inactive: Potency [2] | Potency [4] | Potency [5] | Potency [6]
43.5 µM (active) and inactive: Potency [3]
61.4 µM (active) and inactive: Potency [7]

Cc1c(COC(=O)[C@@H]2[C@H](/C=C(\Cl)C(F)(F)F)C2(C)C)cccc1-c1ccccc1
active: Potency [4] 43.1 µM
26.7 µM (active) and inactive: Potency [7]
inactive: Potency [2] | Potency [3] | Potency [5] | Potency [6]

CCC(C)c1cc([N+](=O)[O-])cc([N+](=O)[O-])c1O (centres undefined)
inactive and 15.4 µM (active): Potency [4]
inactive and 27.3 µM (active): Potency [7]
inactive and 8.63 µM (active): Potency [2]
inactive and 17.2 µM (active): Potency [6]
inactive: Potency [3] | Potency [5]

CCCCCc1cc(O)cc(O)c1
inactive: Potency [1] | Potency [2] | Potency [3] | Potency [5]
active: Potency [6] 48.6 µM | Potency [7] 61.4 µM and 30.6 µM

CCC(C)(C)c1ccc(O)cc1
inactive: Potency [1] | Potency [2] | Potency [5] | Potency [6] | Potency [7] | max activation [8] -0.805% | outcome [9] | outcome [10]

Brc1ccc(Oc2cc(Br)c(Br)cc2Br)c(Br)c1
inactive: Potency [1] | Potency [2] | Potency [3] | Potency [5] | Potency [6]
active: Potency [7] 17.2 µM and 30.9 µM

CCOC(=S)S
inactive: Potency [2] | Potency [3] | Potency [6]
active: Potency [4] 61.1 µM and 23.1 µM | Potency [5] 61.1 µM

Nc1ccc(-c2ccc(N)c(N)c2)cc1N
active: Potency [4] 68.4 µM and 61.1 µM | Potency [6] 48.4 µM | Potency [7] 24.3 µM
inactive: Potency [2] | Potency [3] | Potency [5]

N#CCCCl
inactive: Potency [2] | Potency [3] | Potency [4] | Potency [5] | Potency [7]

CN(C)C(=O)Nc1ccc(Cl)cc1
inactive: Potency [2] | Potency [3] | Potency [4] | Potency [5] | Potency [6] | Potency [7]

CC(C)c1ccc(CO)cc1
inactive: Potency [2] | Potency [3] | Potency [4] | Potency [5] | Potency [6] | Potency [7]

CCCCOCCOP(=O)(OCCOCCCC)OCCOCCCC
inactive: Potency [2] | Potency [3] | Potency [5] | Potency [6]
active: Potency [7] 10.9 µM and 19.3 µM

O=C(NC(=O)c1c(F)cccc1F)Nc1ccc(Cl)cc1
inactive: Potency [2] | Potency [3] | Potency [4] | Potency [5] | Potency [6]
2.44 µM (active) and inactive: Potency [7]

Oc1c(Cl)c(Cl)c(Cl)c(Cl)c1Cl
inactive: Potency [1] | Potency [3] | Potency [4] | Potency [5] | Potency [6]
active: Potency [7] 59.9 µM and 54.5 µM

O=C(O)CC[N+](=O)[O-]
inactive: Potency [2] | Potency [3] | Potency [4] | Potency [5] | Potency [6] | Potency [7]

CCOC(=O)C(C)OC(=O)c1cc(Oc2ccc(C(F)(F)F)cc2Cl)ccc1[N+](=O)[O-] (centres undefined)
active: Potency [7] 30.5 µM
inactive: Potency [1] | Potency [2] | Potency [3] | Potency [5] | Potency [6]

Cc1ccc(N)c(N)c1
inactive: Potency [2] | Potency [3] | Potency [5] | Potency [6]
active: Potency [7] 8.66 µM and 19.3 µM

CCOc1cc(Oc2ccc(C(F)(F)F)cc2Cl)ccc1[N+](=O)[O-]
active: Potency [7] 27.6 µM and 17.2 µM
inactive: Potency [1] | Potency [2] | Potency [3] | Potency [5] | Potency [6]

CC(C)(c1cc(Cl)c(O)c(Cl)c1)c1cc(Cl)c(O)c(Cl)c1
active: Potency [1] 34.7 µM | Potency [7] 54.5 µM and 43.3 µM
inactive: Potency [2] | Potency [3] | Potency [5] | Potency [6]

COc1ccc(C(CN(C)C)C2(O)CCCCC2)cc1 (centres undefined)
inactive: Potency [2] | Potency [3] | Potency [4] | Potency [5] | Potency [6] | Potency [7] | max activation [8] -0.342% | outcome [9] | outcome [10]

C[C@]12CCC(=O)C[C@@H]1CC[C@@H]1[C@@H]2CC[C@]2(C)[C@@H](O)CC[C@@H]12
inactive: Potency [2] | Potency [3] | Potency [5] | Potency [6] | max activation [8] -5.43%

O=C(CCl)c1ccccc1
active: Potency [4] 68.6 µM | Potency [7] 62 µM
inactive: Potency [2] | Potency [3] | Potency [5] | Potency [6]

Oc1cc(Cl)ccc1Oc1ccc(Cl)cc1Cl
active: Potency [2] 31.4 µM and 29.8 µM | Potency [4] 28.8 µM and 26.6 µM | Potency [6] 44.3 µM
64.4 µM (active) and inactive: Potency [3]
59.1 µM (active) and inactive: Potency [5]
inactive: max activation [8] -0.85%

Nc1ccc(Cl)cc1N
inactive: Potency [1] | Potency [2] | Potency [5]
active: Potency [3] 22.6 µM and 8.89 µM | Potency [6] 7.92 µM | Potency [7] 31.9 µM and 4.33 µM

CC(C)=CC1C(C(=O)OCc2coc(Cc3ccccc3)c2)C1(C)C (centres undefined)
inactive: Potency [2] | Potency [3] | Potency [4] | Potency [5] | Potency [6]
active: Potency [7] 24.3 µM

Source: PubChem BioAssay (Tox21)
